The text below walks through data of PubChem BioAssay (NCATS).

Inconclusive results are not listed. A call without a number means that no potency is given here. Calls of active or inactive are those of the source. The call rests on the fitted dose curve.

The target of this experiment is Estrogen receptor (Homo sapiens) (UniProt P03372). The experiment is described as follows: qHTS assay for small molecule agonists of estrogen receptor alpha signaling (AID 588514). Further: nearly all actives have a fitted effect of over 70% in size. Particulars: ER-alpha-UAS-bla HEK293, beta-lactamase ratio, 18 h; series mostly up to 76.8 µM. An excerpt: NIH Chemical Genomics Center [NCGC]
Sequence of Estrogen receptor (Homo sapiens) (P03372 whole entry, looked up): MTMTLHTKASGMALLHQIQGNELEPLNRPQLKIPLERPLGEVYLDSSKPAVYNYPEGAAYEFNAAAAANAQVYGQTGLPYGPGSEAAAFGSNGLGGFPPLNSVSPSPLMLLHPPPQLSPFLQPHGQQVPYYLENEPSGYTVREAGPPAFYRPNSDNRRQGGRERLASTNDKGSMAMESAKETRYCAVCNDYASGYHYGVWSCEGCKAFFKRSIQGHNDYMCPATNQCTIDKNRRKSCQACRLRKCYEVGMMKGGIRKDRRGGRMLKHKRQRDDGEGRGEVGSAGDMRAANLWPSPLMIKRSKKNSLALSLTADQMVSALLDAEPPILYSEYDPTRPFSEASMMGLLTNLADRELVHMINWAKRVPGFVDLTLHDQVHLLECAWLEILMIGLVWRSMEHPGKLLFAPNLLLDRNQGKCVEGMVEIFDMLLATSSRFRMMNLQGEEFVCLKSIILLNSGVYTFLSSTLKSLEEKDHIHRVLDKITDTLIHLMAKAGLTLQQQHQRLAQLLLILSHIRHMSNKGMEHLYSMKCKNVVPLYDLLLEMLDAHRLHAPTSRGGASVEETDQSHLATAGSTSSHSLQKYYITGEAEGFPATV
U.S. Environmental Protection Agency [EPA]
National Institutes of Environmental Health Sciences [NIEHS]
National Toxicology Program [NTP]
Estrogen receptor alpha (ER-alpha) is an important member of nuclear hormone receptors. ER-alpha plays important role in breast cancer as well as in other women's health issues. The majority of breast cancers is estrogen receptor (ER) positive and depends on estrogen for growth. There is also growing concern for some of environmental chemicals which may contribute the increasing the incidence of breast cancer. Therefore, it is important to understand the effect of environmental chemicals in ER-alpha signaling pathway.
NCGC Assay Protocol Summary
Using a beta-lactamase reporter-gene under control of the ER response element, a cell-based assay [ER-alpha-UAS-bla GripTiteTM cell-Based Assay from Invitrogen] was used to measure ER-alpha signaling pathway in agonist mode. ER-alpha-UAS-bla-GripTite HEK 293 cells were used with assay medium containing 2% charcoal/dextran treated FBS, 0.1 mM NEAA and 1 mM sodium pyruvate. Cells were cultured in this assay medium overnight in the flasks before the assay. The assay was performed in clear bottom black Greiner 1536-well plates. 17-beta-estradiol was used as a positive control in the screen. Library compounds were measured for their ability to either stimulate the reporter gene activity. Compounds were screened in a titration series in 1536-well format. […] Data was normalized relative to 17-beta-estradiol control (20 nM, 100%), and DMSO only wells (basal, 0%). Concentration-response titration points for each compound were fitted to the Hill equation yielding concentrations of half-maximal stimulation (EC50) and maximal response (efficacy) values.
qHTS protocol for ER-alpha beta-lactamase assay in agonist mode
[Step] [Parameter] [Value] [Description]
1. Reagent; 6 uL; 5000 cells/well
2. Incubation; 37 C for 4 hrs
4. Controls (17-beta-estradiol); 23 nL
- Dose response, start 1uM, 1:3 dilutions with duplicates
- Two columns with 20 and 0.5 nM (final) concentration.
5. Incubation; 37 C for 18 hrs
6. Detection reagent; 1 uL of CCF4-dye
7. Incubation; RT for 2 hrs
8. Detection; Fluorescence; Envision plate reader or Acumen plate reader
As for `Nc1ccc(Cl)cc1[N+](=O)[O-]`, the Potency entry is “inactive”.
On to `Cc1cccc(C)c1O`, for which the Potency result is “inactive”.
Take `CCOCCOCC`: the Potency entry was “inactive”.
For `CCC=O`, the Potency entry is “inactive”.
`Cc1cccc(C)c1`: the Potency entry was “inactive”.
As to `CC(=O)c1cccc([N+](=O)[O-])c1`, the Potency result was “inactive”.
Turning to `CC(C)(C)c1ccc(OCC2CO2)cc1` (stereo not given), the Potency result was “inactive”.
For the compound `CNC(=O)N(c1ccccc1)c1ccccc1`, the Potency entry was “inactive”.
In the case of `Nc1ccc(F)cc1F`, the Potency result is “inactive”.
The entry for `Cc1cc(C)c(N)cc1C` is “inactive”; for `FB(F)F` it is “inactive”; for `CCC(C)(C)C(=O)O` it is “inactive”.
The entry for `CC(C)CO` is “inactive”; for `Nc1cccc2c(=O)[nH][nH]c(=O)c12` it is “inactive”.
Then `Cc1ccc(C)c(N)c1`, with “inactive”; and `O=c1[nH][nH]c(=O)c2cc([N+](=O)[O-])ccc12`, with “inactive”.
`CC(C)N(C)C`: the Potency entry is “inactive”.
Then `Cc1ccccc1C#N`, with “inactive”; and `CCCCC(CC)COC(=O)CCCCC(=O)OCC(CC)CCCC` (stereo not given), with “inactive”.
On to `C1COC1`, for which the Potency entry was “inactive”.
As for `CCCCCCC=O`, the Potency entry was “inactive”.
For the compound `COC(=O)CC#N`, the Potency entry was “inactive”.
Then `CCC(C)(C)C`, with “inactive”; and `C=CCOC(=O)CCCCCCCC`, with “inactive”; and `ClC/C=C/CCl`, with “inactive”.
In the case of `CNC(=O)c1ccccc1`, the Potency result was “inactive”.
On to `CCC(C)(C)OC`, for which the Potency result was “inactive”.
As for `ICCc1ccccc1`, the Potency entry is “inactive”.
In the case of `FC(F)(F)c1ccccc1Cl`, the Potency entry is “inactive”.
Take `CC=O`: the Potency result is “inactive”.
On to `Cc1ccc(Br)cc1`, for which the Potency entry was “inactive”.
With `C/C(C=O)=C/c1ccccc1`, the Potency entry is “inactive”.
For `O=C(O[C@@H](C(=O)O)[C@@H](OC(=O)c1ccccc1)C(=O)O)c1ccccc1`, the Potency entry is “inactive”.
For `CC(CCl)OC(C)CCl` (stereo not given), the Potency entry was “inactive”.
The entry for `CCOc1cc(OCC)c(C(C)=O)cc1OCC` is “inactive”; for `Cc1cccc(C(=O)O)c1[N+](=O)[O-]` it is “inactive”.
As to `C=CCCCC`, the Potency entry was “inactive”.
Then `Nc1cccc(C(F)(F)F)c1`, with “inactive”; and `C/C=C1\CC2C=CC1C2` (stereo not given), with “inactive”; and `c1ccsc1`, with “inactive”.
